An excerpt weighted towards active compounds, which were near 12% of everything screened.
Sfp PPTase inh: Sfp phosphopantetheinyl transferase inhibition; Q9F4F7; Biochemical Sfp PPTase activity, qHTS; Potency, µM, without a hit: largest response in the series, negative = inhibition, actives largely listed as inhibitors; actives 3.5% (n = 310,000); AID 1490;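 note: the enzyme is Sfp with the accession as filed and its product quenches rhodamine fluorescence; 0% = enzyme reaction without inhibitor and -100% = no enzyme wells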
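With Hepes-Na pH 7.6 buffer containing 10 mM MgCl2, Sfp (15 nM) modified BHQ-2-YbbR (12.5 uM) using rhodamine-CoA (5 uM). Two reads 30 minutes apart at 525/598 nm yielded each well's rate.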
HP1b binding inh: inhibitors of HP1-beta chromodomain binding to methylated histone tails; P83916; AlphaScreen HP1-beta / biotin-H3K9me3 peptide binding; Potency, µM (titrated, usually from 114 µM), for the others: top-dose activity change, negative = inhibition, most hits filed as inhibitors; actives 0.56% (n = 390,000); note: nearly all actives have a fitted effect of over 70% in size
Target sequence (P83916 whole entry, looked up): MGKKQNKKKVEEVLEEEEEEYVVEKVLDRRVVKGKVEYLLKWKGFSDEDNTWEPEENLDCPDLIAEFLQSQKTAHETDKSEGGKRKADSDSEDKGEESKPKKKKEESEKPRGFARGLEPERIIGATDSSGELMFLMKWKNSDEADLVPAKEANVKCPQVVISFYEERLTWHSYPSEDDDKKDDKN
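HP1-beta protein (50 nM final) preincubated 30 min at room temperature with biotinylated H3(1-18)K9me3 peptide (50 nM) in PBS pH 7.4, 0.01% Tween-20, then compound added for 30 min. AlphaScreen streptavidin donor/nickel chelate acceptor beads (10 ug/mL final), 30 min dark, luminescence read.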
JMJD2A Tudor inh: blocks the human JMJD2A Tudor domain; O75164; AlphaScreen JMJD2A-Tudor / H3K4me3 peptide binding; actives 4.4% (n = 390,000); Potency, µM (doses to about 114 µM), inactives show at the highest dose activity change, negative = inhibition, most hits filed as inhibitors; AID 504339; note: % is set by controls: 0 for no effect and ±100 for the full control effect; nearly all actives have a fitted effect of over 50% in size
BAZ2B inh: blocks human BAZ2B | AlphaScreen BAZ2B-H3K14Ac peptide displacement | actives 4.4% (n = 360,000) | Q9UIF8 | AID 504333 | Potency, µM (doses to about 114 µM), for the others: at the top dose activity change, negative = inhibition, actives largely listed as inhibitors; note: % is set by controls: 0 for no effect and ±100 for the full control effect; nearly all actives have a fitted effect of over 60% in size
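In this displacement format the biotinylated H3(5-23) peptide acetylated at Lys14 serves as ligand at 50 nM, with BAZ2B at 50 nM in PBS pH 7.4 containing 0.01% Tween-20. Donor and acceptor beads are 10 ug/mL final.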
G9a inh: inhibitors of human histone lysine methyltransferase G9a | G9a H3K9 monomethylation, AlphaScreen, 2 h | AID 504332 | Potency, µM (titrated, usually from 102 µM), for the others: at the highest dose activity, negative = inhibition, hits mostly inhibitors | actives 8.8% (n = 350,000); note: % is set by controls: 0 for no effect and ±100 for the full control effect; nearly all actives have a fitted effect of over 75% in size
Target sequence (Q96KQ7 913-1193 limits assumed): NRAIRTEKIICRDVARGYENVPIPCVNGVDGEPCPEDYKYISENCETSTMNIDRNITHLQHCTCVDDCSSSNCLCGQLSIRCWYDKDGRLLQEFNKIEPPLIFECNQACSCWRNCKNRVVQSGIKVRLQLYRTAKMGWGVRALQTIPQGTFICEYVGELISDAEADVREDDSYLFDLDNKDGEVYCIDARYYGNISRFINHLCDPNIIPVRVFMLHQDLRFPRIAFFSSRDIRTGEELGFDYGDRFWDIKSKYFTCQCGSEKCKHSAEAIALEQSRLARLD
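G9a (20 nM) preincubated 15 min RT with compounds, then 500 nM biotinylated H3K9 peptide and 20 uM SAM added; 2 h RT reaction. Monomethyl-H3K9 product detected by AlphaScreen with anti-H3K9me1 antibody, streptavidin donor and anti-rabbit IgG acceptor beads.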
Active calls of the source: *; ? = inconclusive; . = no result given; ! = a repeat was not active; [ ] = another dose, or the depositor's remark. Calls come from the whole dose curve; as a rule, active = well fitted curve in the direction sought with a large enough effect; inconclusive = small, poorly fitted or top-dose-only effect, or another doubt; inactive = no such curve, though single readings can be large; an effect the other way counts as inactive or inconclusive. Potency is the fitted concentration of half-maximal effect.

SMILES | Sfp PPTase inh | HP1b binding inh | JMJD2A Tudor inh | BAZ2B inh | G9a inh
CCOc1ccccc1-c1cc(-c2n[nH]c(=S)n2CC)c2ccccc2n1 | 3% | 17% | 45µM* | -37% | 10µM*
COc1ccc(NC(=O)CN(C)C(=O)c2ccccc2OC)cc1 | 10% | 8% | -4% | -13% | -3%
CC(C)C(=O)NC(c1ccco1)c1c(O)ccc2ccccc12 (stereo not given) | -2% | -5% | ? | -34% | 32µM*
Nc1c(-c2ccncc2)cc[nH]c1=O | . | . | -16% | . | .
CN(C)c1ccc(N=Nc2nc3ccccc3n2C)cc1 | -17% | 14µM* | 10µM* | 2.8µM* | ?
O=C(NNc1c2ccccc2nc2ccccc12)c1ccc(O)cc1O | -14% | ? | 40µM* | 20µM* | ?
FC(F)(F)c1cccc(NC(=S)Nc2ccc(Cl)c(Cl)c2)c1 | -19% | 31% | 3% | 7% | .
CCCCn1cnc2c(c(-c3ccccc3)c(-c3ccccc3)n2Cc2ccco2)c1=N | ? | -8% | -17% | ? | .
O=C1OC(c2cccs2)=N/C1=C\c1ccc(-c2ccccc2Cl)o1 | -12% | ? | ? | -36% | 40µM*
CCOc1ccc(S(=O)(=O)N/N=C2/CCCC(=O)C2)cc1 | -7% | 26% | -26% | 1% | 10µM*
C/C(=N\O)c1ccn(S(=O)(=O)c2ccc(Cl)cc2)c1 | 8% | -6% | -19% | -11% | 3%
COc1ccc(C(=O)C[n+]2cccc(C)c2)cc1 | -9% | 16% | -17% | 11% | 71µM*
COc1ccc(C(=O)/C=C(\C)Nc2ccc(NC(C)=O)cc2)cc1 | -6% | -13% | ? | 79µM* | 35µM*
CC1CN(c2ccc(NC(=S)Nc3ccc(N4CC(C)OC(C)C4)cc3)cc2)CC(C)O1 (stereo not given) | -14% | 31% | -19% | -33% | 45µM*
NCCc1c(C(=O)O)[nH]c2ccc([N+](=O)[O-])cc12 | 7% | -10% | -10%[11.4 µM] | -12% | 6%[12.7 µM]
CCCCC(=O)NC(=S)NNC(=O)c1ccc(OC)cc1 | 1% | 36% | -1% | 4% | 3%[12.7 µM]
COc1ccc(-n2c(SC(C)C(=O)Nc3ccc(NC(C)=O)cc3)nc3ccccc3c2=O)cc1OC (stereo not given) | -4% | 21% | -24% | -9% | ?
S=C(c1ccc2c(c1)OCO2)N1CCCCC1 | -7% | -5% | -22% | 7% | ?
O=C(O)c1cc(O)c2c(c1)C(=O)c1cccc(O)c1C2=O | 56µM*! | ? | 56µM* | 50µM* | 40µM*
Cc1c(CC(=O)O)c(=O)oc2c(C)c(OCc3ccccc3)ccc12 | 11% | 37% | -7% | 4% | 3%
CCC(=O)NC(c1ccc(N(C)C)cc1)c1c(O)ccc2ccccc12 (stereo not given) | 2% | ? | 50µM* | 28µM* | 10µM*
CCOC(=O)c1c(NC(=O)c2ccco2)n(C2CCCCC2)c2nc3ccccc3nc12 | -17% | 54% | -15% | 13% | 50µM*
CCN(CC)CCN1CCn2c3c(c4cc(C)ccc42)CCCC31 (stereo not given) | -2% | 6% | 56µM* | ? | ?
CCC(=O)N1CCN(c2ccc(Cl)cc2NC(=O)c2ccc([N+](=O)[O-])o2)CC1 | 8% | 7% | -12% | -13% | ?
c1ccc(CCn2cnc3ccccc32)cc1 | 15% | 27% | -14% | -1% | 64%
SMILES | Sfp PPTase inh | HP1b binding inh | JMJD2A Tudor inh | BAZ2B inh | G9a inh
Cc1c(C(=O)Nc2ccccc2N2CCOCC2)sc2nc3n(c(=O)c12)CCC3 | 15% | . | . | 16% | 14%
COc1cccc(C2CC(=O)Nc3cc(OC)c(OC)c(OC)c32)c1OC (stereo not given) | 6% | 19% | -14% | -12% | -6%[59 µM]
CC1=NN(c2ccccc2)C(=O)/C1=C\C=C\c1ccccc1 | -4% | 10µM* | 10µM* | 4µM* | 2.2µM*
Cc1ccc(N(CC(=O)Nc2ccccc2-c2ccccc2)S(=O)(=O)c2ccccc2)c(C)c1 | 14% | 8% | -14% | -27% | 8.9µM*
Cc1cc(=O)[nH]c2c(C)cc(S(=O)(=O)Nc3ccc(O)cc3)cc12 | -4% | 20% | -10% | 5% | .
C/C(=N/OCO/N=C(\C)c1ccccc1F)c1ccccc1F | -6% | 45% | 6% | 7% | 13%[59 µM]
C=CCOC(=O)N[C@H](c1ccco1)C(C(C)=O)C(C)=O | -20% | . | . | . | .
COc1ccc(CN(C(=O)CCC(=O)N2CCCCC2)c2nccs2)cc1OC | 1% | 5% | -10% | -4% | .
Cc1nc(C)c(C(=O)N2CCCC(CCC(=O)NCc3ccc(F)c(F)c3)C2)s1 (stereo not given) | 5% | 37% | 0% | 3% | 10%
CCCNC(=S)NNC(=O)c1cc(C2CC2)nc2ccccc12 | 12% | 44% | -17% | 0% | .
CC(=O)CCCCn1cnc2c1c(=O)n(C)c(=O)n2C | 16% | . | . | -19% | 25%[59 µM]
COC(=O)c1ccc(CN(c2ccc(OC)cc2)S(=O)(=O)c2ccccc2)cc1 | . | 32% | 0% | . | .
O=C(NCc1cccnc1)C(=O)Nc1nc2ccccc2s1 | 2% | 3% | -26% | . | -9%
O=C1/C(=C\c2ccco2)SC(=S)N1c1ccccc1 | ? | ? | -24% | ? | 50µM*
CC[C@]1(C(=O)OC)[C@H]2C(=O)N(Cc3ccccc3)C(=O)[C@H]2[C@H]2CN=C(SCc3ccc(C)cc3)N21 | . | 29% | -26% | . | .
O=[N+]([O-])c1cccc(C(=S)N2CCN(c3ccccc3)CC2)c1 | 32µM* | ? | -30%[57.1 µM] | ? | 8.9µM*
Cc1ccc(S(=O)(=O)/N=C2\C=C(NS(=O)(=O)c3ccccc3)C(=O)c3ccccc32)c(C)c1 | . | 22µM* | 22µM* | . | .
O=C(NCCCc1cnc[nH]1)NCCCN(Cc1ccc(Cl)cc1)c1ccc(Br)cn1 | . | ? | 45µM* | . | .
Cn1c(SCc2ccc(Cl)cc2)nnc1C1CC1 | -11% | 36% | 1% | -18% | 32µM*
COC(=O)c1ccc(C2NC(C(=O)O)CS2)cc1 (stereo not given) | 56µM* | -63% | 6.3µM* | ? | 3.5µM*

Screens as filed in PubChem.
